Consider 39 sequences from the supplement of paper PMC6555819.

The first experiment deals with THRa homodimer (NR concentration 90 nM). Description: PBM binding z-score (relative to random genomic background probes); higher = stronger binding; sequences stand for … in GC…GCGATTGACAGCGTAGAATGAAGG
The method in brief: (§1)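 Binding buffer was PBS pH 7.4 with 2% milk, 0.02% Triton X-100, 1 mM DTT, 0.2 mg/mL BSA and 0.4 mg/ml salmon testes DNA. In it, ligand-free nuclear receptor dimers were incubated 1 h on custom Agilent 4×180K protein-binding microarrays carrying double-stranded probes. Antibodies against each partner (one per run) detected binding, and z-scores were calculated against random background probes after regression normalization of scanned fluorescence.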
For the sequence ATATGTAGGTTAAGGGACATTCAGGTTGGTTCGC, the PBM binding z-score was 0.815.
In the case of ATCTCTAGGTAACCAAGTTCAGTGAGTGCCGAAC, the PBM binding z-score was found to be 0.776.
In the case of GCACACAGGTGAAACGCAGGTAACTCAGGGTGGC, the PBM binding z-score is -0.486.
Turning to TCTAGTTGGTCACGGAGGTTACACACGACGGGTA, the PBM binding z-score was found to be 0.725.
On the same count and under the same terms, the figure for TCTTGGAGATCAGCAGGTTAAGAAAGCTGGCCAA is -0.695; for ATATGTAGGTTATCGGGTCATGCAGTTTGCGCAT it is 3.02.
Same read-out and setting: the figure for GCAGACAGGTGAAACGCAGGTCACTCAGGGTGGC is 0.663; for GCTGCTAGGTCAGGTTGGTCCGCTAACGGGTACG it is 0.57.
On the same count and under the same terms, the figure for CGACCAAGGTCATAGGAGGTCAGTGAAGACAGAT is 2.69.
Take CGTCCAAGGTCAGAGAGGTCAGTGGATGCCGAGT: the PBM binding z-score came to 3.05.
On the same count and under the same terms, the figure for CGTCCAAGGCCAGCAGGTCAGTGAAAGCGACGTG is 0.193; for GCAGACAGGTGAAACGCAGGGAACTCAGGGTGGC it is -0.443; for CGTCCAAGGTCAGAGAGGTTAGTGAATGCCGAGT it is 1.87.
Same read-out and setting: the value for TAGCCTAGGTCATTGGCCCAGTATAGTACGCATC was 0.907.
The same measure, in the same setting: the figure for GATACAGGGTCAAGGCCAGTGTACGCGTATTGAT is 1.08; for TGTCTAAGTTCAAAGGTAACGTAAGTATCCACAC it is 0.485; for CTCGAAAGGTCGTGCTCAGGTGGGTATACCAAAC it is 0.504.
For CGAACTAGGTCATCCACGACAGTGAATACATTGA, the PBM binding z-score came to 1.22.
Turning to ACTAGTTGGTCAGCTGAAGTCACACACAATTCGG, the PBM binding z-score is -0.0517.
On the same count and under the same terms, the figure for TAATATAGGTAAACAGGTGAAAGTCCGTAAGTTA is 0.313; for CCTTACGGGTCGCGAGGTTATAGCACGACGAGCG it is 0.349.
Still for that read-out and setting: the value for TCTAGGAGGCCAGAGGGTCACTCAAGAGGTACGG was 0.0241; that for CCTACTGGGCAACGAAAGGTCATTGATTCAGTGA was 0.612; that for AGCATGAGGTTAAGATCAGGGAAACAGAATACAT was 0.635.
The same measure, in the same setting: the value for TAACCAAGGTGAGCTGAGGTCGTTGATCCAACTC was 1.86.
Sequence TCATTTAGGTAAACAGGTGAAAGTCCGTAAGTTA had a PBM binding z-score of 1.13.
Sequence CCTCTGAGGACAACAGGAGGTCAGAGCTGCCAGA gave a PBM binding z-score of 3.02.
Regarding CAAACTAGGTCAAGCTCAAAGTCGGTTTGTGCCA, the PBM binding z-score was 1.34.
On the same count and under the same terms, the value for GCTGCTACGTCAACTGATGGTCAGCTAAAGCTCG was -0.948; that for ACTTACGGGTGAACGAGGTTATAGCACGCGTATA was 0.511; that for ATCGAAAGGTCGACAAGGTGAGTATACACCGTTT was 0.513.
With GGAACGAGGGCAAGGTGATAGCAGAGTTTGATGG, the PBM binding z-score was 0.882.
Regarding CGTCCAAGGTCAGAGAGGTCAGAGAATGCCGAGT, the PBM binding z-score turned out to be 2.72.
On the same count and under the same terms, the value for CCCAGTTGGTCAGGAGGTCACACACCGGATATGA was 2.63.
In turn, ACTATTAGTTGAGGCGAGGGCAACCGATAGGTTG showed a PBM binding z-score of 0.721.
Still for that read-out and setting: the figure for ACAGACAGGTGCTGAAGGTAACTCAGGCTATCAT is -0.356.
Same read-out and setting: the value for GCTCGCAGGACAAGGTCAGAGCTTTGTCCGTAGA was 1.09.
Still for that read-out and setting: the value for CCGACTGGCGCAGAAAGGTTACCATACCATCCGG was -0.286; that for CCAGACAGGTGAAAGGTATCTCAGTCTGGTACGC was -0.151.

A further experiment relates to VDR:RXRa (NR concentration 270 nM, RXRa partner concentration 90 nM). The experiment is described as above. In a few lines: as §1
ATATGTAGGTTAAGGGACATTCAGGTTGGTTCGC showed a PBM binding z-score of 1.07.
The same measure, in the same setting: the figure for ATCTCTAGGTAACCAAGTTCAGTGAGTGCCGAAC is 4.27.
The same measure, in the same setting: the value for GCACACAGGTGAAACGCAGGTAACTCAGGGTGGC was -0.336; that for TCTAGTTGGTCACGGAGGTTACACACGACGGGTA was 3.16; that for TCTTGGAGATCAGCAGGTTAAGAAAGCTGGCCAA was 0.335.
Same read-out and setting: the figure for ATATGTAGGTTATCGGGTCATGCAGTTTGCGCAT is 4.98; for GCAGACAGGTGAAACGCAGGTCACTCAGGGTGGC it is 2.28.
Sequence GCTGCTAGGTCAGGTTGGTCCGCTAACGGGTACG yielded a PBM binding z-score of 0.681.
CGACCAAGGTCATAGGAGGTCAGTGAAGACAGAT had a PBM binding z-score of 6.59.
Consider CGTCCAAGGTCAGAGAGGTCAGTGGATGCCGAGT, for which the PBM binding z-score is 7.33.
In turn, CGTCCAAGGCCAGCAGGTCAGTGAAAGCGACGTG returned a PBM binding z-score of -0.178.
Still for that read-out and setting: the value for GCAGACAGGTGAAACGCAGGGAACTCAGGGTGGC was -0.604.
CGTCCAAGGTCAGAGAGGTTAGTGAATGCCGAGT: the PBM binding z-score was determined as 5.8.
TAGCCTAGGTCATTGGCCCAGTATAGTACGCATC had a PBM binding z-score of 2.09.
For GATACAGGGTCAAGGCCAGTGTACGCGTATTGAT, the PBM binding z-score turned out to be 4.28.
Sequence TGTCTAAGTTCAAAGGTAACGTAAGTATCCACAC registered a PBM binding z-score of 4.6.
CTCGAAAGGTCGTGCTCAGGTGGGTATACCAAAC showed a PBM binding z-score of 3.24.
As to CGAACTAGGTCATCCACGACAGTGAATACATTGA, the PBM binding z-score turned out to be 2.18.
For the sequence ACTAGTTGGTCAGCTGAAGTCACACACAATTCGG, the PBM binding z-score was -0.103.
Sequence TAATATAGGTAAACAGGTGAAAGTCCGTAAGTTA registered a PBM binding z-score of 1.19.
As for CCTTACGGGTCGCGAGGTTATAGCACGACGAGCG, the PBM binding z-score amounted to 2.88.
The same measure, in the same setting: the value for TCTAGGAGGCCAGAGGGTCACTCAAGAGGTACGG was 1.68; that for CCTACTGGGCAACGAAAGGTCATTGATTCAGTGA was 3.7; that for AGCATGAGGTTAAGATCAGGGAAACAGAATACAT was 1.36.
Same read-out and setting: the figure for TAACCAAGGTGAGCTGAGGTCGTTGATCCAACTC is 4.26.
Turning to TCATTTAGGTAAACAGGTGAAAGTCCGTAAGTTA, the PBM binding z-score was 1.26.
In turn, CCTCTGAGGACAACAGGAGGTCAGAGCTGCCAGA returned a PBM binding z-score of 2.17.
Sequence CAAACTAGGTCAAGCTCAAAGTCGGTTTGTGCCA displayed a PBM binding z-score of 1.7.
In turn, GCTGCTACGTCAACTGATGGTCAGCTAAAGCTCG gave a PBM binding z-score of -0.617.
On the same count and under the same terms, the value for ACTTACGGGTGAACGAGGTTATAGCACGCGTATA was 5.33; that for ATCGAAAGGTCGACAAGGTGAGTATACACCGTTT was 4.61.
Same read-out and setting: the figure for GGAACGAGGGCAAGGTGATAGCAGAGTTTGATGG is 0.867; for CGTCCAAGGTCAGAGAGGTCAGAGAATGCCGAGT it is 7.59; for CCCAGTTGGTCAGGAGGTCACACACCGGATATGA it is 3.96.
ACTATTAGTTGAGGCGAGGGCAACCGATAGGTTG returned a PBM binding z-score of 0.632.
On the same count and under the same terms, the value for ACAGACAGGTGCTGAAGGTAACTCAGGCTATCAT was -0.264.
On the same count and under the same terms, the value for GCTCGCAGGACAAGGTCAGAGCTTTGTCCGTAGA was 0.842; that for CCGACTGGCGCAGAAAGGTTACCATACCATCCGG was 0.29; that for CCAGACAGGTGAAAGGTATCTCAGTCTGGTACGC was 0.0976.
